# Screening results from PubChem BioAssay.
# TDP1 cell CPT – DT40-hTDP1 cell growth loss with CPT | chicken DT40 Tdp1-/-;hTDP1 cells + 20 nM CPT, ATP luminescence, 48 h | Potency, µM (highest dose often 46.2 µM), inactives show at the top dose activity change, negative = growth inhibition, usual class: inhibitors | hit rate 12% among 420,000; also: nearly all actives have a fitted effect of over 55% in size
#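 Chicken DT40 Tdp1-/- cells complemented with human TDP1, 400 cells/well, exposed to compounds plus 20 nM camptothecin for at least 48 h at 37 C; viability read as ATP content by CellTiter-Glo luminescence.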
# VP16 counter – counter-screen for ROR gamma inhibitors: Gal4-VP16 reporter. Drosophila S2 Gal4-VP16 UAS-luciferase, luminescence, 20 h. Potency, µM (titrated, usually from 53.6 µM), for the others: top-dose activity, negative = inhibition, usual class: inhibitors. hit rate 3.5% among 310,000;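 also: Gal4-VP16 expression switched on by copper sulfate through the metallothionein promoter; nearly all actives have a fitted effect of over 50% in size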
# 12-LOX inh – blocks human arachidonate 12S-lipoxygenase | purified 12hLO, xylenol orange hydroperoxide absorbance | Potency, µM (series often up to 108 µM), inactives show top-dose activity change, negative = inhibition, hits mostly inhibitors | hit rate 1.1% among 580,000 | AID 1671190
# Target sequence (P18054 whole entry, looked up): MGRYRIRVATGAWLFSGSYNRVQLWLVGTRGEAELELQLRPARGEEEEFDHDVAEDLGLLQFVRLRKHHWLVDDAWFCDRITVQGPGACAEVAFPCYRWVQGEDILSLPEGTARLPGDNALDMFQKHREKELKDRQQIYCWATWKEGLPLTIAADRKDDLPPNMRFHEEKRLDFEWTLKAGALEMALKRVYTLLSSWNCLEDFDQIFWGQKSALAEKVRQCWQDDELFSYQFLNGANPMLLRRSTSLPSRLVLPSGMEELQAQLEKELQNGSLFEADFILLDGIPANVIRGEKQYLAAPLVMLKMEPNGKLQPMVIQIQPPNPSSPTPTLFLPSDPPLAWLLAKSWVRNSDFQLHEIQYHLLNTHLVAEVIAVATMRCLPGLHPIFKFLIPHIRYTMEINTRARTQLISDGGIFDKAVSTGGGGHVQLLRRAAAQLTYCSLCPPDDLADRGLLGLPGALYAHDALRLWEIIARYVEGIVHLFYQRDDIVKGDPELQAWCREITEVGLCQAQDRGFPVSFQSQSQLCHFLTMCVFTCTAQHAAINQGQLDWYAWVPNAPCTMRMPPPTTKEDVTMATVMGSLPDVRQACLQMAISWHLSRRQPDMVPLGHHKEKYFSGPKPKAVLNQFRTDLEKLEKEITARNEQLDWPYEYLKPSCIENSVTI
#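 Hydroperoxide product was detected by ferrous iron/xylenol orange as the 573 to 405 nm absorbance ratio. Arachidonic acid at 40 uM (final) was turned over for 30 min at room temperature by 150 nM human 12hLO, pH 7.0 Hepes buffer, after 15 min compound preincubation.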
# RORg inh – ROR gamma (mouse) transcription inhibition | P51450 | hit rate 5.4% among 310,000 | Drosophila S2 Gal4-RORgamma UAS-luciferase reporter, 20 h | Potency, µM (top dose mostly 53.6 µM), inactives show at the top dose activity change, negative = inhibition, usual class: inhibitors; also: nearly all actives have a fitted effect of over 60% in size
#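 Compounds are pin-transferred onto Drosophila Schneider cells expressing a copper-inducible Gal4–ROR gamma transactivation domain fusion. After 1 hr, copper sulfate is added to 700 uM final; luciferase is read 20 hr later.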
# ELG1 repair inh – blocks ELG1-dependent DNA repair in HEK293T cells; HEK293T ELG1-luciferase reporter, luminescence, 16 h; DNA damage induced by 5-fluorouridine; Potency, µM (series often up to 46.1 µM), without a hit: at the highest dose activity change, negative = inhibition, actives largely listed as inhibitors; hit rate 2.3% among 330,000; AID 504467; also: nearly all actives have a fitted effect of over 55% in size
#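 5-Fluorouridine DNA damage + compound/DMSO, 2,000 cells/well, 16 h, 37 °C/5% CO2. ONE-Glo, 30 min RT, luminescence. Readout = decrease in reporter signal.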
# TDP1 cell noCPT – qHTS for Inhibitors of human tyrosyl-DNA phosphodiesterase 1 (TDP1): qHTS in cells in absence of CPT | DT40 Tdp1-/- hTDP1 cells, no CPT, ATP luminescence, 48 h | Potency, µM (doses to about 46.2 µM), without a hit: at the top dose activity change, negative = growth inhibition, actives largely listed as inhibitors | hit rate 15% among 420,000 | AID 686978, 2013; also: nearly all actives have a fitted effect of over 55% in size
#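 Readout: luminescence from CellTiter-Glo after 30 min in the dark at RT. Cells: DT40 Tdp1-/- with stable hTDP1, 400/well. Exposure: compounds alone, ≥48 hr, 37 °C.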
# An asterisk follows results filed as active; i = inactive; ? = inconclusive; nt = no result shown; [ ] = dose if it differs, or a comment. Shown are actives, neighbours in structure and some others; about 15% of the full set was active somewhere. Calls follow the shape of the dose curve; as a rule, active = well fitted curve in the direction sought with a large enough effect; inconclusive = small, poorly fitted or top-dose-only effect, or another doubt; inactive = no such curve, though single readings can be large; an effect the other way counts as inactive or inconclusive. % is scaled to controls: 0 for no effect and ±100 for the full control effect; potency is read from the fitted curve at half-maximal effect.
SMILES,TDP1 cell CPT,VP16 counter,12-LOX inh,RORg inh,ELG1 repair inh,TDP1 cell noCPT
CCCC1(CCC)NC(=O)N(CC(=O)c2cc(C)n(-c3ccc4c(c3)OCO4)c2C)C1=O,?,0%,2%,39%,-17%,21µM*
CCOC(CCn1c(SCc2cccc([N+](=O)[O-])c2)nc2ccccc2c1=O)OCC,16µM*,-14%,-17%,?,?,?
COc1ccc(-c2nc3c4ccccc4ccn3c2CN2CCCCC2)cc1,?,-13%,-7%,7.9µM*,?,?
COc1ccc(-c2nnc(SCC(=O)NC3CCCC3)nc2-c2ccc(OC)c(OC)c2)cc1OC,18µM*,nt,5%,nt,nt,21µM*
CN(Cc1ccccn1)C1CCCc2ccccc21 (centres undefined),nt,nt,56%[176 µM],nt,nt,nt
O=c1cc(CSc2nnnn2-c2ccccc2)[nH]n1-c1ccccc1,nt,nt,-76%,nt,nt,nt
COc1ccccc1-c1ccc2ncn(-c3ccc(F)cc3F)c(=O)c2n1,nt,nt,-23%[176 µM],nt,nt,nt
Cc1cc(C)cc(-n2ncc3c(OCC(=O)NC4CCS(=O)(=O)C4)ncnc32)c1 (centres undefined),nt,nt,-1%,nt,nt,nt
COc1nccnc1NC1CCN(C(=O)c2ccccc2C)CC1,nt,nt,34%,nt,nt,nt
CCn1ncc(Br)c1C(=O)Nc1nccs1,2%,?,18%,13µM*,6%,3%
Cn1ccnc1C(=O)N1CCC(N2C(=O)C3(CCCCC3)C2c2ccncc2)CC1 (centres undefined),nt,nt,44%,nt,nt,nt
CCCOc1ccc(C(=O)C(CN2CCCC2)c2ccccc2)cc1 (centres undefined),3.7µM*,?,-13%,?,18µM*,5.2µM*
Cc1cc(/C=C/C(=O)c2ccc(F)cc2)cc(C)c1O,nt,nt,45µM*,nt,nt,nt
COc1ccc(N2CC(C(=O)N3CCC(C(=O)NCc4ccc(F)cc4)C3)NC2=O)cc1 (centres undefined),nt,nt,39%,nt,nt,nt
CC1CN(c2ccc(NC(=S)Nc3ccc(N4CC(C)OC(C)C4)cc3)cc2)CC(C)O1 (centres undefined),?,8.9µM*,?,2.5µM*,-6%,?
COc1ccc(C(=O)N2CCC(c3nn(-c4ccccc4)c(=O)[nH]3)CC2)cc1,nt,nt,8%,nt,nt,nt
Cc1noc(-c2nc(-c3ccc(OC(C)C)cc3)no2)n1,nt,nt,-2%,nt,nt,nt
CCN(CC)S(=O)(=O)c1ccc(N2CCOCC2)c(NC(=O)CNCCc2ccccc2)c1,18µM*,-4%,?,18%,?,18µM*
COc1cc(NC(=O)c2noc(C)c2[N+](=O)[O-])c(OC)cc1Cl,15µM*,7%,4%,-22%,9%,6.5µM*
Cc1nc(C)c(C(=O)N2[C@@H]3CC[C@H]2CC(NC(=O)c2ccncc2)C3)s1 (some centres undefined),nt,nt,19%,nt,nt,nt
COC(=O)N1c2ccccc2CCc2ccccc21,21µM*,-2%,?,-21%,?,16µM*
Cc1ccc(N2CCN(C3=NC(=O)/C(=C\c4cn[nH]c4-c4ccccc4)S3)CC2)cc1,?,-29%,0%,-6%,1.6µM*,21µM*
Cc1cc(=O)[nH]c2c1cnn2Cc1ccccc1,?,-1%,-10%,-12%,5%,-7%
CC(C#N)CN(C)C(=O)/C=C/c1ccsc1 (centres undefined),nt,nt,-15%,nt,nt,nt
C=Cc1ccc(Cn2c(=O)n(C)c(=O)c3sccc32)cc1,3.7µM*,?,1%,?,?,?
SMILES,TDP1 cell CPT,VP16 counter,12-LOX inh,RORg inh,ELG1 repair inh,TDP1 cell noCPT
CCOc1ccc2nc(NC(=O)CN3CCC(n4nnc5cc(F)ccc54)CC3)sc2c1,?,30%,-12%,-21%,9.2µM*,?
Cc1ccc(Nc2cc(C)nc3c(C)c(C)ccc23)cc1,nt,nt,-18%,nt,nt,nt
COc1ccc(C(=O)N[C@H]2CO[C@H]3[C@@H]2OC[C@@H]3n2cc(CN(C)Cc3ccccc3)nn2)cc1,nt,nt,-3%,nt,nt,nt
CCC(C)(C)C1CCc2[nH]nc(C(=O)NC(C)C)c2C1 (centres undefined),?,nt,0%,nt,-14%,21µM*
CC(=O)c1ccc(NC(=O)CC2Sc3ccccc3NC2=O)cc1 (centres undefined),12µM*,nt,-1%,nt,nt,13µM*
Clc1ccc(OCCOCCN2CCc3ccccc3C2)c(Cl)c1,?,?,?,25%,-2%,23µM*
COC(=O)c1cccc(NC(=O)C2CCCN(S(=O)(=O)Cc3ccccc3Cl)C2)c1C (centres undefined),nt,nt,-4%,nt,nt,nt
Cc1ccc(-c2nc(-c3ccccn3)no2)cc1[N+](=O)[O-],?,6.3µM*,0%,10µM*,?,23µM*
Cc1c(Cc2ccccc2)c(=O)oc2cc(OCC(=O)NCC(O)c3ccccc3)ccc12 (centres undefined),?,-10%,2%,28%,-17%,18µM*
CN(C(=O)CSc1nc2ccc(NC(=O)c3ccccc3F)cc2s1)c1ccccc1,15µM*,nt,0%,nt,nt,9.2µM*
CNc1nc2c(s1)C(c1ccc(F)c(F)c1)CC(=O)N2 (centres undefined),nt,nt,-25%,nt,nt,nt
CCOC(=O)c1c(CN2CCN(CC#N)CC2)n(C)c2cc(Br)c(OC)cc12,?,-6%,0%,0%,-13%,?
COc1cc(N=Nc2ccc3ccccc3c2)ccc1O,?,-29%,0%,13%[1.91 µM],?,10%
Nc1cccc(OCCOc2ccccc2)c1,nt,nt,-9%,nt,nt,nt
CCNC(=O)N1CCC(OC2CCN(S(C)(=O)=O)CC2)CC1,nt,nt,32%,nt,nt,nt
CCN1CCN(CCCNC(=O)c2ccc3c(c2)NC(=O)c2ccccc2S3)CC1,-25%,-1%,-26%,-27%,?,?
Brc1c(OCCOCCn2cncn2)ccc2ccccc12,?,nt,0%,3%[0.365 µM],?,26µM*
CCn1c(CSc2nc3ccccc3[nH]2)n[nH]c1=S,-1%,18%,?,?,13%,-1%
CCOCCCn1c(SCC(=O)Nc2ccc(OC)cc2)nc2ccccc2c1=O,?,5%,-19%,23%,?,18µM*
C/C(CC(C)C)=N\NC(=O)c1ccc(Cl)cc1,nt,nt,30%,nt,nt,nt
COc1ccc(CCn2c(NN=C(C)C)nc3c2c(=O)[nH]c(=O)n3C)cc1,?,-4%,65%,-3%,?,?
